# Bioassay records deposited in PubChem by National Center for Advancing Translational Sciences (NCATS).
# Tau fluor cs: counter-screen for tau fibril formation inhibitors | Potency, µM (titrated, usually from 57.7 µM), without a hit: at the highest dose activity change, negative = decrease | 280,000 tested, 0.93% active | AID 1463 | tau K18 P301L Alexa594 fluorescence, heparin fibrillization; active = well fitted curve in the direction sought with a large enough effect; inconclusive = small, poorly fitted or top-dose-only effect, or another doubt; inactive = no such curve, though single readings can be large; an effect the other way counts as inactive or inconclusive; note: nearly all actives have a fitted effect of over 55% in size
#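 Human K18 P301L tau (15 uM unlabeled plus 0.24 uM Alexa 594-labeled, final) in 100 mM sodium acetate pH 7 was mixed with compound and 20 uM heparin and incubated 6 hr at 37 C.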
# HPGD block: inhibitors of human 15-hydroxyprostaglandin dehydrogenase (HPGD) | AID 894 | 150,000 tested, 4.3% active | Potency, µM, inactives show at the highest dose activity change, negative = inhibition, actives largely listed as inhibitors | purified HPGD, NADH fluorescence kinetic, PGE2 substrate | P15428
# Target sequence (P15428 whole entry, looked up): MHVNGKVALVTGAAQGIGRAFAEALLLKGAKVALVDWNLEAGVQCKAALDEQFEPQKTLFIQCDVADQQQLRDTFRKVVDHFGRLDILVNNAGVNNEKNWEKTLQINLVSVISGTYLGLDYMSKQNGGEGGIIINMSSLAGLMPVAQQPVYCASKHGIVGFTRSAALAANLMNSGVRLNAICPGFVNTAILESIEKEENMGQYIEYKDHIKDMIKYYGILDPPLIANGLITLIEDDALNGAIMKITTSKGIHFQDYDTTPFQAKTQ
#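 20 nM HPGD preincubated 15 min at room temperature with compound in 50 mM Tris-HCl pH 8, 0.01% Tween 20. Started with 1 mM NAD+ and 30 uM prostaglandin E2; NADH fluorescence (360/450 nm) read 5 times over 30-s intervals, last minus first.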
# JMJD2E inh: blocks human JMJD2E demethylase activity | B2RXH2 | JMJD2E catalytic domain, FDH-coupled NADH fluorescence (FDH is formaldehyde dehydrogenase) | Potency, µM (series often up to 57.1 µM), without a hit: top-dose activity change, negative = inhibition, hits mostly inhibitors | 230,000 tested, 1.6% active | AID 2147;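 note: 0% = wells with enzyme and -100% = buffer wells without enzyme; nearly all actives have a fitted effect of over 50% in size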
# Target sequence (B2RXH2 1-337 limits assumed): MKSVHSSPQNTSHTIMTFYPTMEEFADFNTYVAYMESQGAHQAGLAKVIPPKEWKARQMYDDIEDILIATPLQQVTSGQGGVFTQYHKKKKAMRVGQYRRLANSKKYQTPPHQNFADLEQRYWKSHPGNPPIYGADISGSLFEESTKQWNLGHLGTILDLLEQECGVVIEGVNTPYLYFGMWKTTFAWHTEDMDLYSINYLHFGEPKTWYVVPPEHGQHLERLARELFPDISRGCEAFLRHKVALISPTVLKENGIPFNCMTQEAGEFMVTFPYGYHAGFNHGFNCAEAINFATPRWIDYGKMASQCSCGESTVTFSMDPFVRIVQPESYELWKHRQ
# Tau fibril FP: blocks human tau fibril formation measured by polarization; P10636; K18 P301L tau heparin fibrillization, Alexa594 FP, 6 h; Potency, µM (doses to about 57.7 µM), without a hit: top-dose activity, negative = inhibition, usual class: inhibitors; 280,000 tested, 0.39% active; active = well fitted curve in the direction sought with a large enough effect; inconclusive = small, poorly fitted or top-dose-only effect, or another doubt; inactive = no such curve, though single readings can be large; an effect the other way counts as inactive or inconclusive; note: nearly all actives have a fitted effect of over 55% in size
# Target sequence (P10636 561-689 P618L limits assumed): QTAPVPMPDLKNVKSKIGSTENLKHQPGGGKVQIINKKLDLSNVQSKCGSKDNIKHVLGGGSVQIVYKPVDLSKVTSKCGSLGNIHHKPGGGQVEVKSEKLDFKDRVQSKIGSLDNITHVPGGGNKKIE
#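 Recombinant K18 P301L […], labeled with Alexa 594 at 0.24 uM over 15 uM unlabeled; heparin inducer 20 uM final; 37 C, 6 hr; FP endpoint.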
# Tau fibril ThT: inhibitors of human tau fibril formation, thioflavin T binding. Potency, µM (top dose mostly 57.4 µM), for inactives: top-dose activity, negative = inhibition, most hits filed as inhibitors. recombinant tau K18 P301L (four-repeat tau fragment), heparin-induced fibrillization, ThT fluorescence. P10636. 270,000 tested, 2.1% active; active = well fitted curve in the direction sought with a large enough effect; inconclusive = small, poorly fitted or top-dose-only effect, or another doubt; inactive = no such curve, though single readings can be large; an effect the other way counts as inactive or inconclusive; note: nearly all actives have a fitted effect of over 55% in size
#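 Heparin-induced fibrillization of the P301L-mutant K18 repeat-domain fragment of human tau was followed by ThT binding in quantitative high-throughput format.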
# ALDH1A1 block: ALDH1A1 (human) enzyme inhibition. P00352. Purified ALDH1A1, NADH fluorescence, propionaldehyde substrate. Potency, µM (highest dose often 75.3 µM), without a hit: at the highest dose activity, negative = inhibition, most hits filed as inhibitors. 220,000 tested, 7.3% active. AID 1030;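 note: plate controls were no enzyme wells and a reference inhibitor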
# * hit, by the source's call; ? = inconclusive; · = no result given; [ ] = dose if it differs, or a comment. This is a sample that favours compounds with a hit; in the whole collection about 9.9% have one here. Unless noted, calls come from the whole dose curve; as a rule, active = well fitted inhibition curve with a large enough effect (not every such curve was filed as active); inconclusive = small, poorly fitted or top-dose-only effect, or another doubt; inactive = no such curve, though single readings can be large or run the other way. Unless noted, % is set by controls: 0 for no effect and ±100 for the full control effect; potency is the fitted concentration of half-maximal effect.
SMILES,Tau fluor cs,HPGD block,JMJD2E inh,Tau fibril FP,Tau fibril ThT,ALDH1A1 block
COc1ccc(CN2CSC(=S)N(Cc3ccc(OC)cc3)C2)cc1,?,·,3.4%,?,-13.7%,?
COc1ccccc1OS(=O)(=O)c1ccc(NC(C)=O)cc1,-10.0%,·,5.3%,5.3%,-8.1%,?
Cc1ccc(N2C(=O)CC(Sc3nc4ccccc4o3)C2=O)cc1Cl (stereo unspecified),-19.6%,?,1.9%,-1.2%,?,1.41µM*
NS(=O)(=O)c1ccc(Nc2nc3ccccc3nc2NS(=O)(=O)c2cccc([N+](=O)[O-])c2)cc1,?,·,1.1%,8.4%,11.2µM*,7.3%
CCOC(=O)c1cnc2c(-c3ccccc3)c(C)nn2c1N,-10.4%,-22.2%,?,-0.3%,?,?
CC(=O)c1sc(=S)n(-c2ccccc2)c1C,-0.9%,·,-5.2%,0.7%,-4.4%,-5.6%
CCC(c1nnnn1C1CCCC1)N1CCN(Cc2ccccc2)CC1 (stereo unspecified),-2.3%,-5.6%,-2.4%,-0.8%,-10.9%,14.1µM*
CC(=O)Nc1sc2c(c1C(N)=O)CCCC2,-4.9%,-6.2%,-9.5%,-1.0%,-8.3%,3.7%
O=C(O)CCC(=O)N1N=C(c2ccccc2)CC1c1cccs1 (stereo unspecified),8.7%,·,-8.4%,9.5%,-2.4%,·
CCc1ccc(NS(=O)(=O)c2ccc3[nH]cc(C(=O)N4CCc5ccccc54)c(=O)c3c2)cc1,?,-24.1%,?,?,-2.0%,14.1µM*
O=C(/C=C/c1ccc(S(=O)(=O)N2CCOCC2)cc1)NCc1ccccc1Cl,2.1%,-10.9%,1.6%,7.6%,8.3%,8.91µM*
COC(=O)CSc1ccc2nnc(-c3ccc(OC)c(OC)c3)n2n1,-1.3%,?,6.7%,7.9%,1.3%,1.1%
COc1ccc2[nH]c(=O)c(CNC3CCCCC3)cc2c1,8.3%,?,?,-8.9%,-16.0%,?
Cc1ccccc1NS(=O)(=O)c1ccc(Cl)cc1,-6.9%,·,-4.6%,-3.6%,2.6%,?
O=C(NN1C(=O)c2ccccc2NC1c1ccc([N+](=O)[O-])o1)c1ccc([N+](=O)[O-])cc1 (stereo unspecified),?,·,-8.0%,?,3.16µM*,?
c1ccc(C[n+]2c(-c3ccccc3)csc2Nc2ccccc2)cc1,-19.9%,-16.0%,-24.7%,1.8%,-7.1%,?
COC(=O)c1ccc2c(=O)[nH]c(CSc3nc(C)cs3)nc2c1,-10.6%,·,?,-0.4%,-5.7%,23.8µM*
O=C(NCc1cccnc1)/C(=C/c1ccc(-c2ccc(Cl)cc2)o1)S(=O)(=O)c1ccccc1,16.5%,?,-2.2%,?,?,?
COc1cc(/C=C2\C(=O)ON=C2c2ccccc2)cc(Cl)c1O,-10.0%,·,?,-5.7%,?,?
CC(Sc1nnc(NCc2ccccc2)s1)C(=O)Nc1ccc2c(c1)C(=O)c1ccccc1C2=O (stereo unspecified),?,14.1µM*,?,?,?,2.82µM*
Cc1ccccc1CSc1nnc2[nH]c(=O)cc(-c3ccccc3)n12,-3.9%,·,·,7.5%,?,·
Nc1cc(N)cc(-c2nc3ccccc3[nH]2)c1,12.6µM*[quencher],?,-24.0%,6.2%,12.6µM*,?
CC(=O)c1ccc(NC(=S)NCc2ccc(Cl)cc2Cl)cc1,?,·,1.7%,?,8.9%,-3.4%
COc1ccc(S(=O)(=O)Nc2cccc(N(C)S(C)(=O)=O)c2)cc1Br,-18.4%,·,4.7%,-9.4%,1.8%,?
CN(C)c1ccc(NC(=O)c2ccc(Cn3cc([N+](=O)[O-])cn3)cc2)cc1,?,·,-4.7%,14.3%,12.6µM*,?
SMILES,Tau fluor cs,HPGD block,JMJD2E inh,Tau fibril FP,Tau fibril ThT,ALDH1A1 block
CCCN1C[C@H](CSC)C[C@H]2c3cccc4[nH]cc(c34)C[C@@H]21,·,0.2%,-3.3%[25.5 µM],·,·,-1.8%[20.9 µM]
CCN(CC)CCN(CC(=O)N(C1CCCCC1)C1CCCCC1)C(=O)c1ccco1,-1.1%,·,?,2.2%,-5.9%,-7.5%
Cc1ccc(Cn2c(CN(C)Cc3ccccc3)nc3c2c(=O)n(C)c(=O)n3C)cc1,-5.2%,-8.4%,-5.4%,5.6%,?,7.08µM*
FC(F)(F)c1ccc(Cl)c(N/N=C/c2ccc(N3CCOCC3)s2)c1,12.6µM*[quencher],?,?,10.7%,?,4.47µM*
CCOC(=O)c1c(NC(=O)c2cc(=O)c3cc(Cl)ccc3o2)sc(C)c1C,0.5%,·,·,-4.6%,-3.7%,·
CC(C)(C)c1ccc(/C([O-])=C(/C(=S)NCc2ccco2)[n+]2ccccc2)cc1,-24.2%,-21.8%,-7.6%,-1.6%,?,10µM*
Cc1ccccc1Oc1cc(NC(=O)Cn2cnc([N+](=O)[O-])c2)cc([N+](=O)[O-])c1,12.6µM*[quencher],·,-3.1%,?,?,?
Cc1ccc(C(=O)Nc2ccccc2N2CCOCC2)c(C)c1,·,-6.9%,·,·,·,12.9%
CCc1ccc(/C=C/C(=O)c2cc(Br)ccc(=O)c2O)cc1,?,15.8µM*,?,?,15.8µM*,?
CCN(CC)C(=O)c1ccc2c3c(cccc13)C(=O)N(CCc1ccc(OC)c(OC)c1)C2=O,-8.1%,17.8µM*,10.8%,7.9%,-11.9%,-8.8%
O=C(Nc1nnc(-c2ccco2)o1)c1cccc(N2C(=O)CCC2=O)c1,-1.7%,·,2.1%,1.7%,-9.2%,28.2µM*
COc1cccc(-c2noc(CCC(=O)NC3CCCCC3)n2)c1,0.5%,-20.5%,0.7%,6.0%,-1.9%,-3.0%
CCc1ccc(NCc2cccn2-c2nnc(N3CCCCCC3)s2)cc1,?,·,·,14.0%,?,·
O=C(NC1CCCC1)c1cc(-c2cccs2)on1,-6.8%,12.6µM*,-1.2%,-4.9%,-10.0%,?
CN1CCN(Cc2nc3cccc4c3c([n+]2[O-])-c2ccccc2-4)CC1,·,-8.6%,·,·,·,-3.1%[13.5 µM]
Cc1c(/C=C(\C#N)C(=O)Nc2cccc(Cl)c2)c2ccccc2n1Cc1ccccc1Cl,-16.2%,·,·,-9.5%,-9.8%,·
Cc1ccc(-c2csc(N3N=C(c4ccccc4)/C(=C\c4ccc(N(C)C)cc4)C3=O)n2)cc1,?,-3.6%,-5.1%,-1.9%,?,3.55µM*
Cc1ccc(NC(=O)COC(=O)C2CC2(Cl)Cl)cc1C (stereo unspecified),-7.9%,·,2.2%,0.2%,-5.5%,20µM*
O=C(Nc1cccc(Cl)c1Cl)c1cc(S(=O)(=O)NCc2ccc3c(c2)OCO3)ccc1F,-12.5%,·,·,-12.0%,7.4%,·
